A selection: hits, their analogues and other compounds. The true share with any hit is near 4.1%.
AmpC inh detg – inhibitors of E. coli AmpC beta-lactamase with detergent | actives 0.041% (n = 370,000) | P00811 | Potency, µM (top dose mostly 114 µM), for inactives: top-dose activity change, negative = inhibition, actives largely listed as inhibitors | AmpC hydrolysis of nitrocefin, absorbance 480 nm, 0.01% Triton | AID 485294;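 note: 0% = no-compound wells and -100% = no-enzyme wells; nearly all actives have a fitted effect of over 25% in size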
Target sequence (P00811 whole entry, looked up): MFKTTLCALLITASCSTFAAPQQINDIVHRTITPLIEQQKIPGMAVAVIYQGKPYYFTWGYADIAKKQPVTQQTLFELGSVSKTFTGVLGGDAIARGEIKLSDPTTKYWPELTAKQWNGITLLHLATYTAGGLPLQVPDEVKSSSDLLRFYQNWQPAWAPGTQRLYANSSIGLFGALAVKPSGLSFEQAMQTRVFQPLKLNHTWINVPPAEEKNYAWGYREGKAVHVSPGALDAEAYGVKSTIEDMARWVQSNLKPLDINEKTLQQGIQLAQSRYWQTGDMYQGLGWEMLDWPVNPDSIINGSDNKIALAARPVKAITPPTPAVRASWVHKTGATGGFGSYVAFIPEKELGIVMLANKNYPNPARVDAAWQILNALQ
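20 mM phosphate pH 7.0 + 0.01% (detergent screen) or 0.0001% Triton X-100; 5.3 nM AmpC reagent; cpd preinc 15 min RT; nitrocefin (800 uM stock) to start; A480 q20 s × 4 min; Activity was normalised to no-enzyme and no-compound control wells.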
Sm TGR block – blocks Schistosoma mansoni thioredoxin glutathione reductase; Q962Y6; purified TGR, DTNB reduction, TNB absorbance 405 nm; Potency, µM (highest dose often 114 µM), for the others: at the top dose activity change, negative = inhibition, hits mostly inhibitors; actives 3% (n = 360,000); note: nearly all actives have a fitted effect of over 60% in size
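First, TGR (20 nM dispensed) and NADPH were mixed with compound. Second, a 15 min room-temperature incubation followed. Third, further NADPH and then DTNB were added to start the reaction. Finally, TNB absorbance was monitored kinetically.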
AmpC inh no detg – AmpC beta-lactamase inhibition without detergent; P00811; Potency, µM (series often up to 57.1 µM), for the others: at the top dose activity change, negative = inhibition, most hits filed as inhibitors; AmpC nitrocefin hydrolysis, absorbance 480 nm, 0.0001% Triton; actives 0.52% (n = 330,000);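 note: plate controls were no compound for no effect and no enzyme for full effect; nearly all actives have a fitted effect of over 20% in size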
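AmpC (5.3 nM in the dispensed reagent) in 20 mM phosphate pH 7.0 with 0.01% (detergent screen) or 0.0001% Triton X-100 was preincubated with compounds for 15 min at room temperature. Nitrocefin was then added from an 800 uM solution, and hydrolysis was followed at 480 nm.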
FMDV inh – antivirals against foot and mouth disease virus; FMDV antiviral cell-based qHTS; Potency, µM (doses to about 57.9 µM), for the others: top-dose activity change, negative = inhibition, most hits filed as inhibitors; actives 1.2% (n = 410,000); calls by dose curve; tested in HEK293T cells; note: read-out not given here; nearly all actives have a fitted effect of over 45% in size
AMA1 RON2 block – AMA1-RON2 (P. falciparum) interaction inhibition; Potency, µM (doses to about 58.2 µM), inactives show at the highest dose activity change, negative = inhibition, actives largely listed as inhibitors; AlphaScreen AMA1-biotinylated RON2 peptide binding; actives 0.2% (n = 360,000);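 note: 0% = vehicle wells and -100% = peptide control; nearly all actives have a fitted effect of over 45% in size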
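AMA1 (3D7) with his tag at 25 nM final met compounds first, then biotinylated RON2 peptide at 25 nM; detection used donor plus acceptor beads, 10 µg/mL apiece, read by AlphaScreen after 30 min at room temperature.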
Active calls of the source: *; ? = inconclusive; · = no result given; [ ] = dose if it differs, or a comment. Unless noted, calls come from the whole dose curve; as a rule, active = well fitted curve in the direction sought with a large enough effect; inconclusive = small, poorly fitted or top-dose-only effect, or another doubt; inactive = no such curve, though single readings can be large; an effect the other way counts as inactive or inconclusive. Unless noted, % is set by controls: 0 for no effect and ±100 for the full control effect; potency is the fitted concentration of half-maximal effect.

SMILES	AmpC inh detg	Sm TGR block	AmpC inh no detg	FMDV inh	AMA1 RON2 block
CN(c1ccccc1)c1ccc(/C=N/N2CCOCC2)cc1	-5%	-3%	36%	8%	11µM*
c1cn(-c2ncnc3ccc(-c4ccoc4)cc23)cn1	·	·	·	28µM*	·
COc1cc(NS(=O)(=O)c2c(C(=O)N3CCCCC3)c(C)n(C)c2C)cc(OC)c1OC	14%	4%	·	-12%	·
Cc1cccc(C(=O)OCc2cc(=O)n3nc(C4CC4)sc3n2)c1	8%	6%	·	-6%	·
c1ccc(N=Nc2ccc3cccccc2-3)cc1	·	·	·	27%	4.5µM*
O=C(O)c1cc(-c2ccc(/C=c3\sc4nc5ccc(Br)cc5n4c3=O)o2)ccc1Cl	3%	?	-23%	·	·
N#Cc1nc(COc2ccccc2F)oc1NCc1ccc(F)cc1	-2%	25µM*	-27%	12%	-17%
O=c1c2oc3ccccc3c2ncn1Cc1ccc(Br)cc1	3%	-9%	·	25%	·
COCC(=O)Nc1cc(C(=O)N2CCN(C3CCCC3)C(=O)C2)c2c(c1)nc(-c1ccncc1)n2C	·	·	·	-7%	·
COc1ccc(CC(=O)Nc2cccc(-c3ccc4nncn4n3)c2)cc1OC	9%	-5%	-1%	18µM*	0%
CC(=O)Nc1ccc(Nc2nc(C)c([N+](=O)[O-])c(N(C)c3ccccc3)n2)cc1	4%	-13%	-10%	32µM*	-1%
C=CCSc1nnc(NC(=O)c2cn(CC)c3nc(C)ccc3c2=O)s1	-7%	50µM*	-23%	-7%	-17%
CCCC(=O)N1CCN(c2ccc(NC(=O)c3cccs3)cc2Cl)CC1	1%	-12%[57.1 µM]	-9%	7%	13%
CC1(C(=O)Nc2ccc3nc[nH]c3c2)CCN1C(=O)C/C=C/c1ccccc1 (centres undefined)	·	·	·	-19%	5%
CCCC1=C(C(=O)OCC)C(c2ccco2)C(C#N)=C(N)O1 (centres undefined)	-8%	32µM*	-21%	7%	5%
COc1ccc(OC)c(NC(=O)c2c(NCc3ccc(C)o3)sc3c2CCCCC3)c1	2%	3.5µM*	·	0%	·
COc1ccc(-c2cc(C(F)(F)F)nc(S(=O)(=O)CCCC(=O)Nc3cccc(O)c3)n2)cc1OC	1%	35µM*	-17%	20µM*	-16%
O=S(=O)(c1ccc(Br)cc1)c1nnn2c1nc(NCc1ccc3c(c1)OCO3)c1sccc12	-2%	1%	·	-16%	·
COc1ccc(CCNC(=O)CS(=O)Cc2nc(-c3ccc(C)cc3)oc2C)c(OC)c1 (centres undefined)	-5%	?	·	-4%	·
CC(C)CNC(=S)NC(=O)c1ccc(F)cc1	-12%	32µM*	-13%	39%	17%
COc1ccc2cc(CCNC(=O)c3ccc(Br)o3)c(=O)[nH]c2c1	?	?	-18%	-17%	-4%
CC(=O)N[C@@H](Cc1c[nH]c2ccccc12)C(=O)OCC(=O)Nc1ccc(Cl)c(S(=O)(=O)N(C)C)c1	8%	26%	50%	-18%	0%
Cc1ccc(C(=O)NC2(C(F)(F)F)N=C(c3ccccc3)N(C3CCCCC3)C2=O)cc1 (centres undefined)	3%	-1%	·	-20%	·
O=C(CSc1n[nH]c(-c2ccccc2Cl)n1)N1CCN(c2ccccc2F)CC1	-7%	0%	·	-29%	·
CCCS(=O)(=O)N1CC(=O)N(c2cccc(F)c2)C(C)(C(=O)NC2CCCCCC2)C1 (centres undefined)	17%	-1%	·	4%	·
SMILES	AmpC inh detg	Sm TGR block	AmpC inh no detg	FMDV inh	AMA1 RON2 block
O=C(Nc1c(F)cc(F)cc1Br)c1ccco1	3%	45µM*	-11%	18%	-5%
C[C@@H]1CN(Cc2ccc3c(c2)CN(C(=O)CN2CCOc4ccccc4C2)CCO3)C[C@H](C)O1	·	·	·	-7%	·
CCc1nc2sc3c(=O)[nH]cnc3c2c2c1CSC(C)(C)C2	-12%	35µM*	-55%	-3%	13%
Cc1ccc(C(=O)C2=C(O)C(=O)N(Cc3cccnc3)C2c2ccc(Cl)cc2)o1 (centres undefined)	?	-18%	-9%	16µM*	29%
CCC(=O)Nc1sc2c(c1C(=O)Nc1ccc(Br)cc1)CCCCC2	7%	-23%	·	-10%	·
COc1ccc2oc(C(=O)N3CCN(C(=O)c4ccco4)CC3)c(C)c2c1	-9%	50µM*	3%	-20%	10%
O=c1c(CN2CCN(Cc3ccccc3)CC2)coc2ccc(Cl)cc12	?	7.1µM*	-16%	34%	0%
Cc1nn(-c2nc3ccccc3[nH]2)c(=O)c2ccccc12	?	3%	-20%[11.4 µM]	0.79µM*	-1%
Cc1ccc(NC(=O)Cn2nc(C(=O)O)c3ccccc3c2=O)cc1S(=O)(=O)N1CCCCC1	·	·	-55%	40µM*	6%
CCOc1ccc2nc(N3CCC(C(=O)Nc4ccccc4CC)CC3)sc2c1	-1%	5%	·	1%	·
Cc1cc(C)nc(N2CCC(C(=O)N3CCN(c4cc(Cl)ccc4C)CC3)CC2)n1	-11%	1%	109%	28µM*	-7%
O=c1c(-c2ccccc2)nc2cnc(N3CCOCC3)nc2n1C1CC1	·	·	·	-10%	·
COc1ccccc1CN1CCOc2ccc(C(C)(O)CN(C)C)cc2C1 (centres undefined)	·	·	·	-17%	·
O=C(CSc1ccc(-c2ccccn2)nn1)c1ccc([N+](=O)[O-])cc1	7%	-14%	3%	-7%	13µM*
CCOC(=O)c1c(SCCN2CCCC2)n(-c2ccccc2)c(=S)n(-c2ccccc2)c1=O	·	·	·	20µM*	-13%
COc1ccc(-c2nnc(SCc3cc(=O)c4cc(C)cc(C)c4[nH]3)n2C)cc1	1%	1%	·	16µM*	·
COc1cccc(-c2csc3ncnc(Sc4nnnn4C)c23)c1	·	·	-13%	20µM*	·
COc1nc(Oc2ccc(C(=O)OCC(N)=O)cc2)nc(N(C)C)n1	2%	0%	-1%	·	9%
CC1(c2ccccc2)CC(C)(C)N(C(=O)c2ccccc2Cl)c2ccccc21 (centres undefined)	-6%	0%	·	28µM*	·
CC1=C(C(=O)Nc2ccc(C)cc2C)C(c2cccs2)n2nc(SCc3ccccc3Cl)nc2N1 (centres undefined)	18%	7%	·	-27%	·
COc1ccccc1N1CCN(CCCNC(=O)c2nnc(Cc3c(F)cccc3Cl)o2)CC1	14%	1%	·	-16%	·
CC(=O)N(C1CC(C)C(C#N)(C#N)C1(C#N)C#N)N(C)C (centres undefined)	3%	·	-2%	?	5%

Screens (PubChem BioAssay)
